MEKK3 PB1 HTS: modulators (inhibitors or enhancers) of MEK5 binding to human MEKK3 PB1 domain; hit rate 1.4% among 290,000; binding response (% of control), % at 10 µM; Q99759; bead-based flow cytometry, Alexa488-MEK5 binding to MEKK3; actives lie on both sides; 0 = blocked by unlabeled MEK5, 100 = vehicle;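 active = binding response more than 3 SD above or below the average of its plate-row segment, actives on both sides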;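 note: Alexa488 bead fluorescence after subtracting the streptavidin-only scavenger bead signal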
UBC13 polyUb: blocks human UBC13 polyubiquitin chain formation; P61088; TR-FRET; inhibition, % at 20 µM; hit rate 0.47% among 330,000; in the data active = inhibition above about 45%, passing the limit was not always enough
MEKK2mut PB1 HTS: signal of MEK5 binding to mutant human MEKK2 PB1 domain; bead flow cytometry, Alexa488-MEK5 binding to MEKK2 mutant; hit rate 0.35% among 290,000; percent response, % at 10 µM; in the data active = percent response above about 24%, passing the limit was not always enough
Rce1 inhib: blocks yeast Ras-converting enzyme | Q03530 | yeast membranes, quenched prenylated peptide cleavage fluorescence | hit rate 0.27% among 290,000 | AID 2563 | calls only;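 active = fall in fluorescence gain of 50% or more versus controls, with final raw signal at or below 3038400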;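 note: plate controls were neutral control wells for no effect and wells lacking membranes for full effect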
MEKK2wt PB1 HTS: raises or lowers MEK5 binding to wildtype human MEKK2 PB1 domain; bead flow cytometry, Alexa488-MEK5 binding to MEKK2 WT; actives lie on both sides; binding response (% of control), % at 10 µM; hit rate 1.1% among 290,000; in the data active = binding response below about 67% or above about 130%
Casp3 counter: counter-screen for UBC13 inhibitors: human caspase-3 inhibition; shares compounds with UBC13 polyUb; Recombinant caspase-3, Caspase-Glo 3/7 luminescence, 60 min; inhibition, % at 20 µM; hit rate 4% among 1,400;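 active = mean inhibition across replicates above about 26%, limit read from the data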;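 note: plate controls were DMSO with caspase-3 for no effect and DMSO wells lacking enzyme for full effect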
Target sequence (P42574 whole entry, looked up): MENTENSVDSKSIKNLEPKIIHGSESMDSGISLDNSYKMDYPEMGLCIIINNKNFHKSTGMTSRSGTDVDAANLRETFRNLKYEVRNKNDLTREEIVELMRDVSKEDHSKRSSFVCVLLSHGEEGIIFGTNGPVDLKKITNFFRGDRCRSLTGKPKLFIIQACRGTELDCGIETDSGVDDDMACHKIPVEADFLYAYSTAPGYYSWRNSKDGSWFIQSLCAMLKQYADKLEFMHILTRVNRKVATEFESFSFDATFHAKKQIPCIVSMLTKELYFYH
UBC13 conf: confirmation of human UBC13 polyubiquitin inhibitors. shares compounds with UBC13 polyUb. UBC13 polyubiquitination, TR-FRET, biochemical. inhibition, % at 10 µM. hit rate 68% among 1,400. AID 488859; in the data active = inhibition above about 45%
An asterisk follows results filed as active; i = inactive; nt = no result shown. This is a sample that favours compounds with a hit; in the whole collection about 2.5% have one here.

SMILES	MEKK3 PB1 HTS	UBC13 polyUb	MEKK2mut PB1 HTS	Rce1 inhib	MEKK2wt PB1 HTS	Casp3 counter	UBC13 conf
Cc1cc(N2CCN(C)CC2)nc2ccc(NC(=S)N3CCN(c4cccc(Cl)c4)CC3)cc12	107	61*	-3	i	110	0	54*
CCOC(=O)c1c(CSc2nc(C)cc(C)c2C#N)n(C)c2cc(Br)c(OC(C)=O)cc12	101	-33	1	i	96	nt	nt
CCN(CC)c1ccc2cc(C(C)=O)c(=O)oc2c1	104	-33	4	i	104	nt	nt
COc1cc(OC)c2ccc(=O)oc2c1C(CCN1CCCC(C)C1)c1ccc2c(c1)OCO2 (stereo unspecified)	94	11	5	i	102	nt	nt
Cc1ccc(NC(=O)CSc2nc3ccccc3c(=O)n2CCCC(=O)NCCCN2CCOCC2)cc1C	106	48*	13	i	128	-1	55*
Cc1ccc(C2=CSC3=NS(=O)(=O)CCN23)cc1	89	8	-2	nt	88	nt	nt
CC(=O)Nc1cccc2c1C(=O)N(c1cccc(OC(C)=O)c1)C2=O	83	-13	-14	i	79	nt	nt
C#CCOCCOCCOCCNc1nc(N2CCOCC2)nc(N2CCN(C(=O)CCCCCCCCCCNC(=O)[C@H]([C@@H](C)CC)n3cc(CCCCN=C(N)N)nn3)CC2)n1	nt	77*	nt	nt	nt	1	70*
CC(=O)Nc1cccc(NC(=O)CSc2ncc(C(=O)Nc3ccccc3)c(=O)n2C)c1	nt	82*	nt	i	nt	95*	86*
Cc1[nH][nH]c(=O)c1/C=N/N1CCOCC1	101	-1	1	i	100	nt	nt
COCCOc1cc(-n2cccc2)c(Cl)cc1Cl	90	2	-5	nt	87	nt	nt
CCOC(=O)N1CCN(C(=O)c2cc3c(s2)-c2ccccc2OC3)CC1	113	20	15	i	117	nt	nt
Cc1ccc(C(O)CSc2nnc(-c3ccc4ccccc4c3)n2C)cc1 (stereo unspecified)	84	7	-20	i	91	nt	nt
COc1ccc(F)cc1S(=O)(=O)NCCCn1ccnc1	102	1	3	i	101	nt	nt
COc1ccc2sc(N(CCCN(C)C)C(=O)c3ccc(S(=O)(=O)N(C)Cc4ccccc4)cc3)nc2c1	nt	48*	nt	i	nt	-2	93*
CCCOc1ccc(C(=O)NNC(=S)NC(C)=O)cc1	93	75*	-7	i	95	2	95*
Cc1ccc(NC(=O)c2ccc(NCCN)c([N+](=O)[O-])c2)cc1Cl	106	67*	1	i	126	-2	83*
COc1ccc(C[C@H]2CN3C(=NC[C@@H]3C(C)C)N2CCNC(=O)CCC2CCCCC2)cc1	103	53*	21	i	130	-1	20
Cc1ccc(C)c(N2CCN(C(=O)Nc3ccc4c(c3)N(C)C(=O)CS4)CC2)c1	104	-1	1	i	110	nt	nt
CC[C@@H](C)[C@@H]1CN([C@@H](CN2CCC[C@H]2CN2C(N)=NC[C@H]2CC(C)C)C(C)C)C(=N)N1CCc1ccc(Cl)c(Cl)c1	nt	73*	nt	nt	nt	3	86*
CN1CC2=Cc3ccccc3OC23Oc2ccccc2C=C3C1	113	85*	14	i	120	-2	94*
CCOC(=O)c1c(C)n(-c2ccc(C)cc2)c2ccc(OCC(O)CNCC3CCCO3)cc12 (stereo unspecified)	53	56*	-7	i	124	0	77*
COc1cc(OC)c(OC)cc1/C=C1\Oc2cc(OCC(=O)N3Cc4ccccc4C[C@H]3C(=O)O)ccc2C1=O	98	-158	-1	i	100	nt	nt
